# Test results: the supplement of paper PMC6555819
# System: FXR:RXRa (NR concentration 270 nM, RXRa partner concentration 90 nM)
# Experiment: PBM binding z-score (relative to random genomic background probes); higher = stronger binding; sequences stand for … in GC…GCGATTGACAGCGTAGAATGAAGG
# How it was run: (§1)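 Ligand-free nuclear receptor dimers were applied to custom Agilent 4×180K protein-binding microarrays whose double-stranded probes carried direct-repeat seeds, single-nucleotide variants, half-site ablations and random human genomic background sequences in 34-nt variable regions. Incubation lasted 1 h. Binding z-scores were computed against the random background probes from regression-normalized fluorescence.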
row,Sequence,PBM binding z-score
1,TCATATAGGTAAAGGTGAAAGTAGAACGATATGA,1.05
2,CCGAGTAGGTTATGCGGCATTCAGGCAACGGTGA,-0.091
3,TCAGCCAGGTGAAGGTAACTCAGGTACGCAGTCG,0.00852
4,ACTAGCAGGCCAAGTTTGGGTTACTCAAACAAAG,-0.336
5,CCTCGGAGGAAAACAGGAGGTCAGAGCTGCCAGA,0.663
6,ATATGTTGGTTAGCTGGGGTCATTCAGACTAGGC,3.89
7,GCTTACGGGCCAAAGGTTATAGCATGAATAGAAT,1.52
8,GCTAGCAGGCCATTTGGGTCACTTAATGACGGGC,0.0717
9,ATCGAAAGGTCGAAGGTGAGTAAACCCACCCGAA,4.69
10,TTACCAATGTGAAGGTCGTTGATCCCTCTGTAGA,1.87
11,TCATATAGGTTATACAGGTGAAAGTCGGCATCTA,1.71
12,AATACAGGGTCACTAGGCCAGAGCAGGTACGAAT,5.98
13,CCAGACAAGTGAAAGGTAACTCAGTCTGGTACGC,-0.0838
14,CCTACTGGGCCACGAAGGGTCATTGATTCAGTGA,2.42
15,CAGCTTAGGTCAGGGCCAGTATAGGAGGAACGTT,2.21
16,TCGCCTAGGTCATGCGGGCCAGTATAGTGTCGGC,4.09
17,ATCGAAAGGTCGAGGTGAGTAAAGAGAAAGGGAA,4.14
18,ATACCAAGGTGATCGTGAGGGCGTTGATACTAAC,0.788
19,CCTAATGGGCCATCAGGTCATTGATATCAACGTT,1.58
20,TAGCCTAGGTCATTCGGCCAGTATAGTACGCATC,4.5

row,Sequence,PBM binding z-score
1,TAAATGAGGTTATAAGATCAGGGAACGTTGCAAA,1.94
2,AGAATAAGGTTAAGATCAGGGAAACAGAATACAT,2.47
3,TAGCGTAGGTCATTCAGGGGCCAGTATAGAAAGC,4.91
4,TTTTGTAGATCAAGCAGGTTAAGAAAGCCTGAGT,-0.215
5,ATCTCTAGGTAACCAAGTTCAGTGATTGCCGAAC,0.358
6,TCATATAGGTAGAAGGTGAAAGTCGGTGTGGTAA,1.26
7,ACAGACAGGTGATGAAGGTAATTCAGGCTATCAT,-0.202
8,AGAACGAGGGAAATGAGTTGATAGCACGGGTGGC,-0.469
9,ACTTACGGGTCAACGAGGTTATAACACGCGTATA,7.16
10,ACAGACCGGTGATGAAGGTAACTCAGGCTATCAT,-0.208
11,AGAATGAGGTTATACGTAGATCATGGAAGAAAGT,2.28
12,TGAATGAGGTTGTAAGATCAGGGAACGTTGCAAA,-0.0998
13,ACTAGCAGGCCAAGTTTGGGACACTCAAACAAAG,-0.139
14,CGTCAAAGTTCAGGGTAACGTAACAGAAAGCAGC,4.15
15,ACAATTAGTTGAGACGAGGGCAACCGATAGGTTG,0.779
16,TCGAGTAGGTTAGTCGGGGCATTCAGCCAACATA,-0.132
17,CAAACTCGGTCAAGGTCAAAGTCGGTTTGTGCCA,5.73
18,CCTACTGGGACATCAGGTCATTGATATCAACGTT,1.42
19,AGTCAAAGTTCAGGACGGGGTAACGTAAAGCACG,4.41
20,ATCTCTAGGTAAAGATAGTTTAGTGAATGCAAAT,0.535

# System: LXRa:RXRa (NR concentration 270 nM, RXRa partner concentration 90 nM)
# Experiment: as above
# How it was run: as §1
row,Sequence,PBM binding z-score
1,TCATATAGGTAAAGGTGAAAGTAGAACGATATGA,1.4
2,CCGAGTAGGTTATGCGGCATTCAGGCAACGGTGA,0.00702
3,TCAGCCAGGTGAAGGTAACTCAGGTACGCAGTCG,1.19
4,ACTAGCAGGCCAAGTTTGGGTTACTCAAACAAAG,-0.429
5,CCTCGGAGGAAAACAGGAGGTCAGAGCTGCCAGA,1.69
6,ATATGTTGGTTAGCTGGGGTCATTCAGACTAGGC,4.15
7,GCTTACGGGCCAAAGGTTATAGCATGAATAGAAT,1.75
8,GCTAGCAGGCCATTTGGGTCACTTAATGACGGGC,-0.185
9,ATCGAAAGGTCGAAGGTGAGTAAACCCACCCGAA,3.83
10,TTACCAATGTGAAGGTCGTTGATCCCTCTGTAGA,2.22
11,TCATATAGGTTATACAGGTGAAAGTCGGCATCTA,2.32
12,AATACAGGGTCACTAGGCCAGAGCAGGTACGAAT,5.08
13,CCAGACAAGTGAAAGGTAACTCAGTCTGGTACGC,0.254
14,CCTACTGGGCCACGAAGGGTCATTGATTCAGTGA,2.97
15,CAGCTTAGGTCAGGGCCAGTATAGGAGGAACGTT,1.3
16,TCGCCTAGGTCATGCGGGCCAGTATAGTGTCGGC,2.65
17,ATCGAAAGGTCGAGGTGAGTAAAGAGAAAGGGAA,3.26
18,ATACCAAGGTGATCGTGAGGGCGTTGATACTAAC,0.233
19,CCTAATGGGCCATCAGGTCATTGATATCAACGTT,1.34
20,TAGCCTAGGTCATTCGGCCAGTATAGTACGCATC,3.51

row,Sequence,PBM binding z-score
1,TAAATGAGGTTATAAGATCAGGGAACGTTGCAAA,2.28
2,AGAATAAGGTTAAGATCAGGGAAACAGAATACAT,2.22
3,TAGCGTAGGTCATTCAGGGGCCAGTATAGAAAGC,4.31
4,TTTTGTAGATCAAGCAGGTTAAGAAAGCCTGAGT,-0.0979
5,ATCTCTAGGTAACCAAGTTCAGTGATTGCCGAAC,0.717
6,TCATATAGGTAGAAGGTGAAAGTCGGTGTGGTAA,1.21
7,ACAGACAGGTGATGAAGGTAATTCAGGCTATCAT,-0.317
8,AGAACGAGGGAAATGAGTTGATAGCACGGGTGGC,-0.525
9,ACTTACGGGTCAACGAGGTTATAACACGCGTATA,5.41
10,ACAGACCGGTGATGAAGGTAACTCAGGCTATCAT,-0.192
11,AGAATGAGGTTATACGTAGATCATGGAAGAAAGT,2.35
12,TGAATGAGGTTGTAAGATCAGGGAACGTTGCAAA,-0.208
13,ACTAGCAGGCCAAGTTTGGGACACTCAAACAAAG,-0.665
14,CGTCAAAGTTCAGGGTAACGTAACAGAAAGCAGC,3.51
15,ACAATTAGTTGAGACGAGGGCAACCGATAGGTTG,0.374
16,TCGAGTAGGTTAGTCGGGGCATTCAGCCAACATA,-0.201
17,CAAACTCGGTCAAGGTCAAAGTCGGTTTGTGCCA,5.09
18,CCTACTGGGACATCAGGTCATTGATATCAACGTT,1.88
19,AGTCAAAGTTCAGGACGGGGTAACGTAAAGCACG,4.06
20,ATCTCTAGGTAAAGATAGTTTAGTGAATGCAAAT,0.896
